Laboratory results reported in PMC7862700, “An all-to-all approach to the identification of sequence-specific readers for epigenetic DNA modifications on cytosine”.

Experiments:
Assay in all cases: DAPPL (digital affinity profiling via proximity ligation, sequencing); 10 mM Tris-HCl pH 7.5, 50 mM NaCl, 1 mM DTT, 4% glycerol, room temperature, 30 min; GST-TFs on glutathione beads, 16-mer random dsDNA library, 0.1% formaldehyde crosslink after washing; high values mean tight binding
FEV = target: T1, FEV (Homo sapiens, UniProt Q99581 1-238); conditions: protein: recombinant; tags: N-terminal GST; dsDNA, one strand shown
T1 sequence: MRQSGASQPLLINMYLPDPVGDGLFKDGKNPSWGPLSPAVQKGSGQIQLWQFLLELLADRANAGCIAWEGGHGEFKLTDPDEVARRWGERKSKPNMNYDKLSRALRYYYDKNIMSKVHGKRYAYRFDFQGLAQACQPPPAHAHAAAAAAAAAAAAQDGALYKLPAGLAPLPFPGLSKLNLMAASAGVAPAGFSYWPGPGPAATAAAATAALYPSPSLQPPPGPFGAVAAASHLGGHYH
In short: (§1)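 Binding signal is each hexamer's read frequency for a factor divided by its frequency in the tag-only sample. The factors were GST-fused human transcription factors from yeast, captured on glutathione beads, DNA-barcoded and pooled with that sample. Pools were incubated with 200 nmole of a random double-stranded 16-mer DNA library in Tris/NaCl/DTT/glycerol buffer at room temperature for 30 min, then washed, crosslinked with 0.1% formaldehyde, proximity-ligated with BsaI/T4 ligase (1 h, 37 °C), PCR-amplified and sequenced on an Illumina NextSeq500.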

ETV5 = ETV5 (Homo sapiens, UniProt P41161 1-510); conditions: protein: recombinant; tags: N-terminal GST; dsDNA, one strand shown
In short: as §1

HSF1 = HSF1 (Homo sapiens, UniProt Q00613 1-529); conditions: protein: recombinant; tags: N-terminal GST; chain copies: 3; dsDNA, one strand shown
In short: as §1

ELF4 = ELF4 (Homo sapiens, UniProt Q99607 1-663); conditions: protein: recombinant; tags: N-terminal GST; dsDNA, one strand shown
In short: as §1

ELK4 = target: T2, ELK4 (Homo sapiens, UniProt P28324-2 1-405); conditions: protein: recombinant; tags: N-terminal GST; dsDNA, one strand shown
T2 sequence: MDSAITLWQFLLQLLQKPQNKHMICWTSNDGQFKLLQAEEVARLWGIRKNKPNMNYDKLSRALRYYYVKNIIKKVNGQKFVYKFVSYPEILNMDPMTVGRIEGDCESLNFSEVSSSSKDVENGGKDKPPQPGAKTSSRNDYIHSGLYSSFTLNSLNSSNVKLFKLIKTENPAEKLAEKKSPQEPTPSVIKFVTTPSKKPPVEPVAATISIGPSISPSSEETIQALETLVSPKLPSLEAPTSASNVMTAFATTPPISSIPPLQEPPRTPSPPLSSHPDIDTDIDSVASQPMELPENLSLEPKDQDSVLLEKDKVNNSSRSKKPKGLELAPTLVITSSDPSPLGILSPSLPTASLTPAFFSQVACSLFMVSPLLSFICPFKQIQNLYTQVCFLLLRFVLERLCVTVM
In short: as §1

ETV2 = target: T3, ETV2 (Homo sapiens, UniProt O00321 1-342); conditions: protein: recombinant; tags: N-terminal GST; dsDNA, one strand shown
T3 sequence: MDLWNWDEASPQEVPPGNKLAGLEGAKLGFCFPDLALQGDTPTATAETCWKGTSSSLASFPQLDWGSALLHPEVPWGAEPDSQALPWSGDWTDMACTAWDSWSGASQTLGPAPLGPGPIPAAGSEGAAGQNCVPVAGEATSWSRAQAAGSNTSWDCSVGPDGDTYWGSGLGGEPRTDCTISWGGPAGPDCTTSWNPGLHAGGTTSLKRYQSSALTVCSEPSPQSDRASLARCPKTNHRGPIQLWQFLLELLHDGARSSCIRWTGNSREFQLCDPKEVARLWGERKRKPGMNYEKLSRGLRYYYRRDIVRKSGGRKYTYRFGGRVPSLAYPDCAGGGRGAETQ
In short: as §1

ELF3 = target: T4, ELF3 (Homo sapiens, UniProt P78545 1-371); conditions: protein: recombinant; tags: N-terminal GST; dsDNA, one strand shown
T4 sequence: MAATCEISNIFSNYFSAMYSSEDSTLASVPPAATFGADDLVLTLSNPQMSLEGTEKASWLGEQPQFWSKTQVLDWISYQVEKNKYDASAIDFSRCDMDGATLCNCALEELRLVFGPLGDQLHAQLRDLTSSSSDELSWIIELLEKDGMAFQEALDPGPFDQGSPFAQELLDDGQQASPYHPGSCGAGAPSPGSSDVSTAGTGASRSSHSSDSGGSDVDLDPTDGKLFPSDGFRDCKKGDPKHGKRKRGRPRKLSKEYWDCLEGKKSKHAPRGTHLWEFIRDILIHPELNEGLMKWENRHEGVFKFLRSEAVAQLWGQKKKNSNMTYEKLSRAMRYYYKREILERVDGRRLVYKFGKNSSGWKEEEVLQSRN
In short: as §1

CRX = CRX (Homo sapiens, UniProt O43186 1-299); conditions: protein: recombinant; tags: N-terminal GST; dsDNA, one strand shown
In short: as §1

ETV1 = ETV1 (Homo sapiens, UniProt P50549 1-477); conditions: protein: recombinant; tags: N-terminal GST; dsDNA, one strand shown
In short: as §1

ERF = target: T5, ERF (Homo sapiens, UniProt P50548 1-548); conditions: protein: recombinant; tags: N-terminal GST; dsDNA, one strand shown
T5 sequence: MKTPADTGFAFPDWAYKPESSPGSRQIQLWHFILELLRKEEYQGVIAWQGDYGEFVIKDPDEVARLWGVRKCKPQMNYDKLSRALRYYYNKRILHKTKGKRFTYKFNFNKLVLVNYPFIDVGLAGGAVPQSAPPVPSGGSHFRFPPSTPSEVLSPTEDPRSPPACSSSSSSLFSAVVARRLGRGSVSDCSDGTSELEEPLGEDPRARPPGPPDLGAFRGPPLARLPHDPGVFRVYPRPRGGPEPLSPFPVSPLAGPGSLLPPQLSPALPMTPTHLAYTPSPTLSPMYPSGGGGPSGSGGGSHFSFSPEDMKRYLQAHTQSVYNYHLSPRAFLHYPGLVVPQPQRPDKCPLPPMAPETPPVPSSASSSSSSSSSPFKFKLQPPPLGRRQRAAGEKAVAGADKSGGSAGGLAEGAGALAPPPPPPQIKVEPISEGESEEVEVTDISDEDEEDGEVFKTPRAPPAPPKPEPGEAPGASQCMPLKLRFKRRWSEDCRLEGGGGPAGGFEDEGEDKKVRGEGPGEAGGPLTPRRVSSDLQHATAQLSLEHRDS
In short: as §1

ETV3L = target: T6, ETV3L (Homo sapiens, UniProt Q6ZN32 1-361); conditions: protein: recombinant; tags: N-terminal GST; dsDNA, one strand shown
T6 sequence: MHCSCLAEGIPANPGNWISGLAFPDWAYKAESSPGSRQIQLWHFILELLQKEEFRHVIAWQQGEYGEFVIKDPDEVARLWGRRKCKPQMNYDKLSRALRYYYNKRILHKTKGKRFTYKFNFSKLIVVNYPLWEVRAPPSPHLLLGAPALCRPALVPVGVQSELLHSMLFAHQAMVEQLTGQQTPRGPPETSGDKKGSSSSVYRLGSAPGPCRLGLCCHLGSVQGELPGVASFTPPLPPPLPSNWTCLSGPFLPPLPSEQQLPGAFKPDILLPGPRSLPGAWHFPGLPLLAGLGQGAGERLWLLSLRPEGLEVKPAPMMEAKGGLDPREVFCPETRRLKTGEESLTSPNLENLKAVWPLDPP
In short: as §1

ETV7 = target: T7, ETV7 (Homo sapiens, UniProt Q9Y603 1-341); conditions: protein: recombinant; tags: N-terminal GST; dsDNA, one strand shown
T7 sequence: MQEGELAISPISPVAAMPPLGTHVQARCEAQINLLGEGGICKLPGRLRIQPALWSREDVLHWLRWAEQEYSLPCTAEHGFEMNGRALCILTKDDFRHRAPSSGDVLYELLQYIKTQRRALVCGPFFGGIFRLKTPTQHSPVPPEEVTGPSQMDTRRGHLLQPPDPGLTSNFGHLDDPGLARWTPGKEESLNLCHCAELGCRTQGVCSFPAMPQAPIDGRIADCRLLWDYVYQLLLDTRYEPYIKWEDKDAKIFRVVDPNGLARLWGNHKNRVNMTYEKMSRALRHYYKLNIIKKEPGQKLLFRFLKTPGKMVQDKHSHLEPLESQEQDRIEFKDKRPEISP
In short: as §1

ELF5 = target: T8, ELF5 (Homo sapiens, UniProt Q9UKW6-2 1-255); conditions: protein: recombinant; tags: N-terminal GST; dsDNA, one strand shown
T8 sequence: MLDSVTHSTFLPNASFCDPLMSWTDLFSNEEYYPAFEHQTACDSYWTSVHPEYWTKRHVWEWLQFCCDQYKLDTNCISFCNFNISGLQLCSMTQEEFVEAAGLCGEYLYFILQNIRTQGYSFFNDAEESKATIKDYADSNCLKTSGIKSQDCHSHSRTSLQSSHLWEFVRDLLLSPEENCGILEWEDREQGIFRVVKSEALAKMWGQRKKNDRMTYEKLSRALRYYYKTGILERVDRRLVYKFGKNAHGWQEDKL
In short: as §1

ETV3 = target: T9, ETV3 (Homo sapiens, UniProt P41162-2 1-143); conditions: protein: recombinant; tags: N-terminal GST; dsDNA, one strand shown
T9 sequence: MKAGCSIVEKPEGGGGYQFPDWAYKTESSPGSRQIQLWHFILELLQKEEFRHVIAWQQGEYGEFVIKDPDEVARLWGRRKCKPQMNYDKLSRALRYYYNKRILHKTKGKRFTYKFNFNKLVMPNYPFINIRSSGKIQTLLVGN
In short: as §1

ETV6 = ETV6 (Homo sapiens, UniProt P41212 1-452); conditions: protein: recombinant; tags: N-terminal GST; dsDNA, one strand shown
In short: as §1

ETS2 = target: T10, ETS2 (Homo sapiens, UniProt P15036 1-469); conditions: protein: recombinant; tags: N-terminal GST; dsDNA, one strand shown
T10 sequence: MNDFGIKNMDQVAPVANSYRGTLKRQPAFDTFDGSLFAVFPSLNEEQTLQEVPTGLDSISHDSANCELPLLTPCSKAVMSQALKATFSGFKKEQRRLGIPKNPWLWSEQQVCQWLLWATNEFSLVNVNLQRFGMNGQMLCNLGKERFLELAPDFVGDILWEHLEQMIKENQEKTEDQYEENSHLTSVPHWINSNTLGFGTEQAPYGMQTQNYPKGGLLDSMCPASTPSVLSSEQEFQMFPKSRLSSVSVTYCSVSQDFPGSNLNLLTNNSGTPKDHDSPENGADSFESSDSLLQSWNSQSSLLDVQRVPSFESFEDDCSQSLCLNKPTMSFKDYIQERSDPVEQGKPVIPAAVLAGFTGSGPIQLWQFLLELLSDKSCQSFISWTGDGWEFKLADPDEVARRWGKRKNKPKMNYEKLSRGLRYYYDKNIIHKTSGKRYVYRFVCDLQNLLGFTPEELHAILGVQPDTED
In short: as §1

SPDEF = target: T11, SPDEF (Homo sapiens, UniProt O95238 1-335); conditions: protein: recombinant; tags: N-terminal GST; dsDNA, one strand shown
T11 sequence: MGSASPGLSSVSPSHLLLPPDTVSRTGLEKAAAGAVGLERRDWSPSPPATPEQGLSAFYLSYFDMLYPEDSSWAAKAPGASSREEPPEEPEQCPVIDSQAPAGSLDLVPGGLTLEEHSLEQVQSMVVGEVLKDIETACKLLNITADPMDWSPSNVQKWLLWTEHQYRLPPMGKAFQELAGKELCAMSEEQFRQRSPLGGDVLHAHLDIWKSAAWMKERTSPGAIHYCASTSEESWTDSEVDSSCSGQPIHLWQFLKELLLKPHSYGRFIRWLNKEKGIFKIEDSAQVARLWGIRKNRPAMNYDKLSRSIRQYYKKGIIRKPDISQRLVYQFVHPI
In short: as §1

ELF4, sequence (Q99607 whole entry): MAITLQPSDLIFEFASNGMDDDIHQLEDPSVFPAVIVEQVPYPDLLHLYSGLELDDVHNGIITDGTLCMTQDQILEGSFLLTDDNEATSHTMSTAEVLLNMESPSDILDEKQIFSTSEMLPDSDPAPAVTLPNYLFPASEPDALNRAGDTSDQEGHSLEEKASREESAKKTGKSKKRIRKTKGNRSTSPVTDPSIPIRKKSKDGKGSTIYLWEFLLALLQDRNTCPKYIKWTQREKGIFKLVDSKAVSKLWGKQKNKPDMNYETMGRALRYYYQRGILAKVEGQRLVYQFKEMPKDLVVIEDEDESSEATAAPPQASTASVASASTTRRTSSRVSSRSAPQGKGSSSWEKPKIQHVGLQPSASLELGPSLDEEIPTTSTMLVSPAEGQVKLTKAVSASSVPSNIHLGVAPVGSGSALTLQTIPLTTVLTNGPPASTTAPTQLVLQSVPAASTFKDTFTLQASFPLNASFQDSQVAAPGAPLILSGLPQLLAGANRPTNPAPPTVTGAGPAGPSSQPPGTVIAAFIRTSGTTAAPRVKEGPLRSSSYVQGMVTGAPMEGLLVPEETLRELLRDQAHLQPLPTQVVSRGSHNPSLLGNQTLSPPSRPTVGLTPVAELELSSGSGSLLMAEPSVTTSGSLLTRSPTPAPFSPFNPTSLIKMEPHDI
ETV6, sequence (P41212 whole entry): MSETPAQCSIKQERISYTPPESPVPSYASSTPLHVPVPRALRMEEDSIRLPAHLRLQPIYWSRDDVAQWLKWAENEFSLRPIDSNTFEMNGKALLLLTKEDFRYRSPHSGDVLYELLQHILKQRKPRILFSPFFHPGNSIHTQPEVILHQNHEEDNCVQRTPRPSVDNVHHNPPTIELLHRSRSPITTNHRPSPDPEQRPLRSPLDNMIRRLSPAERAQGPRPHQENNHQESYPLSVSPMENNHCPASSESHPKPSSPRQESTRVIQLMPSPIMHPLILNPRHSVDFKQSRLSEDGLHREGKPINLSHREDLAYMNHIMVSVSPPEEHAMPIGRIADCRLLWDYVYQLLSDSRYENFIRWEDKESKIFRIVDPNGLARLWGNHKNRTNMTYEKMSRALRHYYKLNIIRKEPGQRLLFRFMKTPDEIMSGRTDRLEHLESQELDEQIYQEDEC
ETV5, sequence (P41161 whole entry): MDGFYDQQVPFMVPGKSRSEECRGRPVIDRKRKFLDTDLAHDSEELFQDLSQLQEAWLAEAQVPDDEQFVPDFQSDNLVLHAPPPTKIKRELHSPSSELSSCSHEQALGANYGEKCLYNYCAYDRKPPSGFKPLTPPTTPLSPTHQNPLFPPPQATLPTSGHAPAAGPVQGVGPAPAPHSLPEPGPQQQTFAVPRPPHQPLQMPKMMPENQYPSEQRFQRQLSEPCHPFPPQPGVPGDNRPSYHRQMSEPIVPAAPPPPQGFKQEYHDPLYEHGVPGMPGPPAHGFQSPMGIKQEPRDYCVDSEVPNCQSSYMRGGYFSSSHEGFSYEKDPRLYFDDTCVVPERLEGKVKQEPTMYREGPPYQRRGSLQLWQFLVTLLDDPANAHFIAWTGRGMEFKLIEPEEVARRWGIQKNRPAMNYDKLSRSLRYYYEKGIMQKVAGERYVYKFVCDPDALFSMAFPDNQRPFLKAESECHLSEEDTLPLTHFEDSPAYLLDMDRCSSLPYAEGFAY
CRX, sequence (O43186 whole entry): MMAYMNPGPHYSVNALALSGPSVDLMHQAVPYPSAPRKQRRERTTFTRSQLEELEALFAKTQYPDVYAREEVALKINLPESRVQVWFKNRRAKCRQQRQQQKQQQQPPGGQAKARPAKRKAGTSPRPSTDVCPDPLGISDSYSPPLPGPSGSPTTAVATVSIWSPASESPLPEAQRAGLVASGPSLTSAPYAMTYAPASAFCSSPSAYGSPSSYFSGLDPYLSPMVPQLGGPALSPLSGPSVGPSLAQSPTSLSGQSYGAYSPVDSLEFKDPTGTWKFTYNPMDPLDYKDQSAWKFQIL
ETV1, sequence (P50549 whole entry): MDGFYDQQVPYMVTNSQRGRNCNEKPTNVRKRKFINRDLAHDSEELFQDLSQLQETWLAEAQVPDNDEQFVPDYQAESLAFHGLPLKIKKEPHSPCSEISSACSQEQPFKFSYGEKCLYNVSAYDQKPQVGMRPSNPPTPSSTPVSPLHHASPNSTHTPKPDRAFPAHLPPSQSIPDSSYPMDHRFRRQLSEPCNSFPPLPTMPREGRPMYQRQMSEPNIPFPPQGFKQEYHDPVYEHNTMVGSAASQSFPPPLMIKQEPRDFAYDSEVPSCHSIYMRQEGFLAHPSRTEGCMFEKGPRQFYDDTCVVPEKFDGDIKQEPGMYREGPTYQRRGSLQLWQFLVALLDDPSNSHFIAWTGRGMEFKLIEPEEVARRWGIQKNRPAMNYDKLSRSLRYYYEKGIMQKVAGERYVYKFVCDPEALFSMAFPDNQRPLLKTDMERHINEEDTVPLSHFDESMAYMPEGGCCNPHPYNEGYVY
HSF1, sequence (Q00613 whole entry): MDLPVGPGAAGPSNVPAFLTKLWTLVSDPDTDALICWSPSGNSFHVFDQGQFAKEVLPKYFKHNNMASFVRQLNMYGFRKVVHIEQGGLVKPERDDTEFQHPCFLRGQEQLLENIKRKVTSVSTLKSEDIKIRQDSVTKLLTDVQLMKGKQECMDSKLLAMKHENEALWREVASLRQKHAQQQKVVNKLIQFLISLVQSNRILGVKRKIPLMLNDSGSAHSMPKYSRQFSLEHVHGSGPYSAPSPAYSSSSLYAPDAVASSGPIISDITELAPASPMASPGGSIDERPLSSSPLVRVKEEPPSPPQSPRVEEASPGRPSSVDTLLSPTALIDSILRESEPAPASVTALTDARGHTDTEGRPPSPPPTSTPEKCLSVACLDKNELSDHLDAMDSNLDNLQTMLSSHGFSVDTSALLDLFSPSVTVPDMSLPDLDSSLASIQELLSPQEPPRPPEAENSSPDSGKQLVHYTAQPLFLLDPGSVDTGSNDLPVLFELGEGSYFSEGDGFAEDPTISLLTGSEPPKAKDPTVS

Row | Sequence | binding signal (FEV) | binding signal (ETV5) | binding signal (HSF1) | binding signal (ELF4) | binding signal (ELK4) | binding signal (ETV2) | binding signal (ELF3) | binding signal (CRX) | binding signal (ETV1) | binding signal (ERF) | binding signal (ETV3L) | binding signal (ETV7) | binding signal (ELF5) | binding signal (ETV3) | binding signal (ETV6) | binding signal (ETS2) | binding signal (SPDEF)
1 | AAGCCC | 1.06 fold enrichment (6-mer frequency, TF over GST control) | 1.04 fold enrichment (6-mer frequency, TF over GST control) | 1.22 fold enrichment (6-mer frequency, TF over GST control) | 1.04 fold enrichment (6-mer frequency, TF over GST control) | 1.06 fold enrichment (6-mer frequency, TF over GST control) | 1.11 fold enrichment (6-mer frequency, TF over GST control) | 1.04 fold enrichment (6-mer frequency, TF over GST control) | 1.54 fold enrichment (6-mer frequency, TF over GST control) | 1.06 fold enrichment (6-mer frequency, TF over GST control) | 1.11 fold enrichment (6-mer frequency, TF over GST control) | 1.07 fold enrichment (6-mer frequency, TF over GST control) | 1.01 fold enrichment (6-mer frequency, TF over GST control) | 1.02 fold enrichment (6-mer frequency, TF over GST control) | 1.1 fold enrichment (6-mer frequency, TF over GST control) | 1.03 fold enrichment (6-mer frequency, TF over GST control) |  | 
2 | ACAAGC | 1.09 fold enrichment (6-mer frequency, TF over GST control) | 1.12 fold enrichment (6-mer frequency, TF over GST control) | 1.01 fold enrichment (6-mer frequency, TF over GST control) | 1.13 fold enrichment (6-mer frequency, TF over GST control) | 1.12 fold enrichment (6-mer frequency, TF over GST control) | 1.06 fold enrichment (6-mer frequency, TF over GST control) | 1.07 fold enrichment (6-mer frequency, TF over GST control) | 1.07 fold enrichment (6-mer frequency, TF over GST control) | 1.16 fold enrichment (6-mer frequency, TF over GST control) | 1.15 fold enrichment (6-mer frequency, TF over GST control) | 1.11 fold enrichment (6-mer frequency, TF over GST control) | 1.01 fold enrichment (6-mer frequency, TF over GST control) | 1.02 fold enrichment (6-mer frequency, TF over GST control) | 1.13 fold enrichment (6-mer frequency, TF over GST control) | 1.09 fold enrichment (6-mer frequency, TF over GST control) | 1.18 fold enrichment (6-mer frequency, TF over GST control) | 1 fold enrichment (6-mer frequency, TF over GST control)
